Assay outcomes: PubChem, several laboratories
In the library only some 2.6% were active in any assay of this set; here they are far more common.
TWEAK Fn14 block: TWEAK-Fn14 signaling inhibition; TWEAK-stimulated Fn14 reporter cells, luciferase luminescence, 8 h; inhibition, % at 10 µM; hit rate 2% among 360,000; AID 1159606; in the data active means inhibition above about 50%
TROY NFkB inh: TROY signaling inhibition; hit rate 0.98% among 360,000; Q293 LMP1-TROYcd NF-kB luciferase reporter, 4 h; inhibition, % at 10 µM;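 active means compounds whose plate-normalised and pattern-corrected inhibition of the luciferase reporter signal at the single screening dose is 50% or more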
EWS-Fli block: blocks EWS/Fli oncoprotein-driven transcription; A673 NR0B1-luciferase reporter, viability-normalised; inhibition, % at 12.6 µM; hit rate 0.67% among 350,000;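 active means mean inhibition of at least 50% after viability correction, with every replicate also passing that limit; inconclusive means mean reaches 50% but only one of two replicates passes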;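 further: firefly luciferase signal divided by Alamar Blue viability fluorescence both relative to DMSO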
LGR2 antag: blocks bursicon-induced cAMP signaling via Drosophila LGR2; HEK293 LGR2, CRE-luciferase, bursicon-stimulated, 4 h; inhibition, % at 9.99 µM; hit rate 0.35% among 380,000;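 active means drop in luminescence signal, shown as inhibition above about 50% in the replicate tests, limit read from the data, passing the limit was not always enough; inconclusive means probably only some replicates passing the limit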;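 further: agonist challenge used bursicon conditioned medium at about half maximal strength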
EBV LMP1 NFkB: inhibitors of Epstein-Barr LMP1-induced NF-kappaB reporter; AID 504558; hit rate 0.69% among 350,000; inhibition, % at 12.5 µM; LMP1-induced NF-kappaB luciferase reporter cells, luminescence; in the data active means inhibition above about 41%; inconclusive means no clear call, values can overlap the other calls
Numbers stand for hits; . = inactive; ? = inconclusive; / = no result shown.

SMILES	TWEAK Fn14 block	TROY NFkB inh	EWS-Fli block	LGR2 antag	EBV LMP1 NFkB
CC(=O)Nc1cc(-c2ccc(N3CCN(C)CC3)cc2)cn2c(-c3ccc(F)c(Cl)c3)cnc12	.	.	.	.	/
Cc1nc(S(=O)(=O)Nc2ccc3c(c2)OCCO3)cn1C	.	.	.	.	.
O=C1c2ccccc2NC(c2ccc3c(c2)OCCO3)N1c1ccc2c(c1)OCCO2 (configuration not stated)	59	59	/	/	.
CCCCOC(=O)C1C2C=C[C@]3(CN(C(C)c4ccc(OC)cc4)C(=O)[C@H]13)O2 (some centres not stated)	88.9	/	/	/	.
N/C(=N\OC(=O)c1ccc(Cl)cc1)c1ccn[nH]1	51	.	.	?	.
Cc1cccc(S(=O)(=O)N2CC[C@H]3[C@@H](CO)N(C)c4ccc(Br)cc4[C@H]32)c1	/	/	.	.	/
C[C@H](CO)N1C[C@H](C)[C@@H](CN(C)C(=O)Cc2ccccc2)Oc2ncc(-c3ccccc3)cc2C1=O	/	/	.	.	/
c1ccc2sc(Sc3ncnc4sccc34)nc2c1	83	.	.	.	.
COc1cccc(S(=O)(=O)N(C)C[C@@H]2OCc3ccccc3-c3ccccc3C(=O)N([C@H](C)CO)C[C@@H]2C)c1	/	/	.	.	/
NC(N)=NC(=O)c1nc(Cl)c(N2CCCCCC2)nc1N	.	.	.	.	74
COCCn1c(C)cc(C(=O)COC(=O)c2ccc(Br)o2)c1C	55	55	.	.	.
O=C(C[C@H]1CC[C@@H]2[C@H](COC[C@@H](O)CN2C(=O)Nc2cccc(Cl)c2)O1)NCCCN1CCOCC1	/	/	.	.	/
Cc1ccc(-c2nnn(CC(=O)N(c3ccc(F)cc3)C(C(=O)NC3CCCC3)c3ccncc3)n2)o1 (configuration not stated)	.	.	.	.	.
O=C(Nc1nccs1)[C@H]1[C@H](CO)[C@H]2Cn3c(cccc3=O)[C@H]2N1C(=O)C1CCC1	/	/	.	.	/
CCN1CCN(Cc2c(O)ccc3c2O/C(=C\C=C\c2ccccc2)C3=O)CC1	.	.	.	.	.
CN(C)C(=O)[C@@H]1[C@@H](CO)[C@@H]2Cn3c(ccc(C4=CCCCC4)c3=O)[C@H]1N2Cc1ccccc1F	/	/	.	.	/
CC(OC(=O)c1ccc(S(C)(=O)=O)c([N+](=O)[O-])c1)C(=O)NC1C2CC3CC(C2)CC1C3 (configuration not stated)	101.6	.	.	.	/
Brc1ccc(-c2noc(-c3ccccn3)n2)o1	.	.	.	.	.
Cc1nc2c(C(=O)NCCC(C)C)c[nH]n2c(=O)c1Cc1ccccc1F	.	68.6	/	/	.
Cc1ccc(SCc2cc(=O)[nH]c(/N=C(\N)Nc3ccccc3Sc3ccccc3)n2)cc1	65	.	/	.	.
CCCCn1c(=O)[nH]c(=O)c2c1nc(Cn1ncc(Cl)c(Cl)c1=O)n2CCC	94	71	.	.	.
COc1ccc(/C=N/NC(=O)CCn2cnc(-c3ccccc3)c2-c2ccccc2)cc1	.	.	51	.	.
O=C(/C=C(\Nc1ccc(Br)c(F)c1)c1ccccc1)c1ccccc1	/	/	.	.	/
CN1CCN(c2ccc(-c3cc(NC=O)c4ncc(-c5ccc(F)c(Cl)c5)n4c3)cc2)CC1	.	51	.	.	/
CCCCCNC(=O)Cn1c(=O)c2c(ncn2CC(C)C)n(Cc2ccccc2)c1=O	50	.	.	.	.
SMILES	TWEAK Fn14 block	TROY NFkB inh	EWS-Fli block	LGR2 antag	EBV LMP1 NFkB
O=C(Oc1ccccc1C(=O)Nc1ccccc1)c1ccccc1Br	.	.	53	/	.
COc1cc(NS(C)(=O)=O)c(OC)cc1NC(=O)c1ccccc1	57	.	/	/	.
OCc1cn(-c2ccccc2)nc1-c1ccc(-c2nn(-c3ccccc3)cc2CO)cc1	51.7	.	/	.	.
O=C1C2Sc3[nH]c(=O)sc3C(c3ccccc3)C2C(=O)N1c1ccccc1 (configuration not stated)	89	.	/	.	.
CCc1ccc(/C=C2\SC(N3CCCC3)=NC2=O)cc1	.	58	.	.	.
Cc1nnc(NC(=O)c2c(F)cccc2F)s1	.	.	.	.	53
COc1cccc(-c2cnc3c(c2)C(=O)N([C@H](C)CO)C[C@H](C)[C@@H](CN(C)Cc2ccccc2)O3)c1	/	/	.	.	/
C[C@@H]1CCCCO[C@H](CN(C)S(=O)(=O)c2ccc(Cl)cc2)[C@@H](C)CN([C@@H](C)CO)C(=O)c2cc(NC(=O)CCCN(C)C)ccc2O1	/	/	.	.	/
COc1ccc(NC(=O)c2ccc(Cl)c(S(=O)(=O)N3CCc4ccccc4C3)c2)cn1	85.6	53.2	/	.	.
CCOC(=O)c1ccc(NC(=O)NCc2ccncc2)cc1	.	.	/	/	.
Cc1ccccc1/C=C1\SC(=S)N(/N=C/c2cc([N+](=O)[O-])ccc2O)C1=O	.	78	.	.	.
CCc1ccc(Nc2n[n+](-c3ccccc3)c(-c3c(Cl)cccc3Cl)s2)cc1	52	59	.	.	44
COc1cccc(CNC(=O)CCl)c1	.	.	.	.	.
C(=C\c1nc2ccccc2[nH]1)/c1ccccc1	74.7	.	/	/	.
C[C@@H]1CN([C@H](C)CO)S(=O)(=O)c2ccc(C#Cc3ccccc3F)cc2O[C@@H]1CN(C)C(=O)Cc1ccccc1	50.1	.	.	.	.
COc1ccc(NC(=O)N(C)C[C@@H]2Oc3ccc(NS(=O)(=O)c4ccc(F)cc4)cc3CC(=O)N([C@H](C)CO)C[C@@H]2C)cc1	/	/	.	.	/
C/C(=N\NC(=O)c1ccc(Cl)c(Cl)c1)c1ccccn1	.	.	.	.	73
COc1ccc(C(=O)NC(CO)c2nnc(SCc3ccc(Cl)c(Cl)c3)n2C)cc1 (configuration not stated)	.	.	/	.	.
Cn1c(CCN2CCN(c3ccccn3)CC2)nc2cc(NC(=O)COc3ccc(Cl)cc3)ccc21	54	50	/	.	.
Clc1ccc(-c2cc(-c3ccccc3)on2)cc1	.	.	.	.	.
CC(=O)c1c(C)[nH]c(C(=O)Nc2nc(-c3ccc(-c4ccccc4)cc3)cs2)c1C	97.6	.	.	91.0	.
C[C@@H]1CN([C@H](C)CO)C(=O)c2cc(NC(=O)Nc3ccc(C(F)(F)F)cc3)ccc2O[C@H]1CN(C)Cc1ccc(Cl)c(Cl)c1	53	.	.	.	.
Cc1ccc(C(=O)N/C(=C\c2ccc(-c3ccc(Br)cc3)o2)C(=O)NCCCN(C)C)cc1	.	.	51.5	?	.
CC(C)CNC(=O)Cn1c(=O)c2c(ncn2CC(C)C)n(Cc2ccccc2)c1=O	.	.	.	.	.
Cc1c(CNCCCc2ccccc2)c(C(=O)O)c(C)n1Cc1ccccc1	.	52	.	.	.
SMILES	TWEAK Fn14 block	TROY NFkB inh	EWS-Fli block	LGR2 antag	EBV LMP1 NFkB
C[C@@H]1CN([C@H](C)CO)S(=O)(=O)c2ccc(/C=C/c3ccccc3)cc2O[C@@H]1CN(C)Cc1cccnc1	/	/	.	.	/
COc1ccccc1C(=O)Nc1ccc2c(c1)OC[C@@H](C)N(C(C)=O)C[C@@H](C)[C@H](OC)CN(C)C2=O	/	/	.	.	/
C[C@H](O)C#Cc1ccc2c(c1)O[C@H](CN(C)C)[C@H](C)CN([C@H](C)CO)S2(=O)=O	/	/	.	.	/
COc1cc(C(=O)NCCOc2cc(C)cc(C)c2)cc(OC)c1OC	.	.	53	.	.
COc1ccc(S(=O)(=O)N(C)C[C@H]2Oc3c(NS(=O)(=O)c4ccc(Cl)cc4)cccc3C(=O)N([C@@H](C)CO)C[C@H]2C)cc1	/	/	.	.	/
COc1ccc2nc(NC(=O)C3CCN(S(=O)(=O)c4cccs4)CC3)sc2c1	55.0	54.3	/	/	.
C[C@@H]1CN([C@H](C)CO)C(=O)c2cc(N(C)C)ccc2O[C@@H](C)CCCCO[C@@H]1CN(C)S(=O)(=O)c1cn(C)cn1	/	/	.	.	/
COC(=O)[C@@H]1[C@@H](CO)[C@@H]2Cn3c(ccc(-c4ccccc4)c3=O)[C@@H]2N1CCc1ccccc1	/	/	.	.	/
